Measured values: the supplement of paper PMC11732987, “Enantioselective OTUD7B fragment discovery through chemoproteomics screening and high-throughput optimisation” (Communications Chemistry, 2025)

Legend:
Test in all cases: log2 ratio of Biotin-Ahx-Ub-VS probe labelling (fragment/DMSO); higher = less target engagement (more negative = stronger competition), active = hit call of the paper (q ≤ 0.05, log2 ratio ≤ -1)
Details in all cases: compound concentration: 200 uM; treatment time: 3 h
USP34 = USP34 (UniProt Q70CQ2)
Sequence of USP34 (Q70CQ2 whole entry, the tested form may be a part): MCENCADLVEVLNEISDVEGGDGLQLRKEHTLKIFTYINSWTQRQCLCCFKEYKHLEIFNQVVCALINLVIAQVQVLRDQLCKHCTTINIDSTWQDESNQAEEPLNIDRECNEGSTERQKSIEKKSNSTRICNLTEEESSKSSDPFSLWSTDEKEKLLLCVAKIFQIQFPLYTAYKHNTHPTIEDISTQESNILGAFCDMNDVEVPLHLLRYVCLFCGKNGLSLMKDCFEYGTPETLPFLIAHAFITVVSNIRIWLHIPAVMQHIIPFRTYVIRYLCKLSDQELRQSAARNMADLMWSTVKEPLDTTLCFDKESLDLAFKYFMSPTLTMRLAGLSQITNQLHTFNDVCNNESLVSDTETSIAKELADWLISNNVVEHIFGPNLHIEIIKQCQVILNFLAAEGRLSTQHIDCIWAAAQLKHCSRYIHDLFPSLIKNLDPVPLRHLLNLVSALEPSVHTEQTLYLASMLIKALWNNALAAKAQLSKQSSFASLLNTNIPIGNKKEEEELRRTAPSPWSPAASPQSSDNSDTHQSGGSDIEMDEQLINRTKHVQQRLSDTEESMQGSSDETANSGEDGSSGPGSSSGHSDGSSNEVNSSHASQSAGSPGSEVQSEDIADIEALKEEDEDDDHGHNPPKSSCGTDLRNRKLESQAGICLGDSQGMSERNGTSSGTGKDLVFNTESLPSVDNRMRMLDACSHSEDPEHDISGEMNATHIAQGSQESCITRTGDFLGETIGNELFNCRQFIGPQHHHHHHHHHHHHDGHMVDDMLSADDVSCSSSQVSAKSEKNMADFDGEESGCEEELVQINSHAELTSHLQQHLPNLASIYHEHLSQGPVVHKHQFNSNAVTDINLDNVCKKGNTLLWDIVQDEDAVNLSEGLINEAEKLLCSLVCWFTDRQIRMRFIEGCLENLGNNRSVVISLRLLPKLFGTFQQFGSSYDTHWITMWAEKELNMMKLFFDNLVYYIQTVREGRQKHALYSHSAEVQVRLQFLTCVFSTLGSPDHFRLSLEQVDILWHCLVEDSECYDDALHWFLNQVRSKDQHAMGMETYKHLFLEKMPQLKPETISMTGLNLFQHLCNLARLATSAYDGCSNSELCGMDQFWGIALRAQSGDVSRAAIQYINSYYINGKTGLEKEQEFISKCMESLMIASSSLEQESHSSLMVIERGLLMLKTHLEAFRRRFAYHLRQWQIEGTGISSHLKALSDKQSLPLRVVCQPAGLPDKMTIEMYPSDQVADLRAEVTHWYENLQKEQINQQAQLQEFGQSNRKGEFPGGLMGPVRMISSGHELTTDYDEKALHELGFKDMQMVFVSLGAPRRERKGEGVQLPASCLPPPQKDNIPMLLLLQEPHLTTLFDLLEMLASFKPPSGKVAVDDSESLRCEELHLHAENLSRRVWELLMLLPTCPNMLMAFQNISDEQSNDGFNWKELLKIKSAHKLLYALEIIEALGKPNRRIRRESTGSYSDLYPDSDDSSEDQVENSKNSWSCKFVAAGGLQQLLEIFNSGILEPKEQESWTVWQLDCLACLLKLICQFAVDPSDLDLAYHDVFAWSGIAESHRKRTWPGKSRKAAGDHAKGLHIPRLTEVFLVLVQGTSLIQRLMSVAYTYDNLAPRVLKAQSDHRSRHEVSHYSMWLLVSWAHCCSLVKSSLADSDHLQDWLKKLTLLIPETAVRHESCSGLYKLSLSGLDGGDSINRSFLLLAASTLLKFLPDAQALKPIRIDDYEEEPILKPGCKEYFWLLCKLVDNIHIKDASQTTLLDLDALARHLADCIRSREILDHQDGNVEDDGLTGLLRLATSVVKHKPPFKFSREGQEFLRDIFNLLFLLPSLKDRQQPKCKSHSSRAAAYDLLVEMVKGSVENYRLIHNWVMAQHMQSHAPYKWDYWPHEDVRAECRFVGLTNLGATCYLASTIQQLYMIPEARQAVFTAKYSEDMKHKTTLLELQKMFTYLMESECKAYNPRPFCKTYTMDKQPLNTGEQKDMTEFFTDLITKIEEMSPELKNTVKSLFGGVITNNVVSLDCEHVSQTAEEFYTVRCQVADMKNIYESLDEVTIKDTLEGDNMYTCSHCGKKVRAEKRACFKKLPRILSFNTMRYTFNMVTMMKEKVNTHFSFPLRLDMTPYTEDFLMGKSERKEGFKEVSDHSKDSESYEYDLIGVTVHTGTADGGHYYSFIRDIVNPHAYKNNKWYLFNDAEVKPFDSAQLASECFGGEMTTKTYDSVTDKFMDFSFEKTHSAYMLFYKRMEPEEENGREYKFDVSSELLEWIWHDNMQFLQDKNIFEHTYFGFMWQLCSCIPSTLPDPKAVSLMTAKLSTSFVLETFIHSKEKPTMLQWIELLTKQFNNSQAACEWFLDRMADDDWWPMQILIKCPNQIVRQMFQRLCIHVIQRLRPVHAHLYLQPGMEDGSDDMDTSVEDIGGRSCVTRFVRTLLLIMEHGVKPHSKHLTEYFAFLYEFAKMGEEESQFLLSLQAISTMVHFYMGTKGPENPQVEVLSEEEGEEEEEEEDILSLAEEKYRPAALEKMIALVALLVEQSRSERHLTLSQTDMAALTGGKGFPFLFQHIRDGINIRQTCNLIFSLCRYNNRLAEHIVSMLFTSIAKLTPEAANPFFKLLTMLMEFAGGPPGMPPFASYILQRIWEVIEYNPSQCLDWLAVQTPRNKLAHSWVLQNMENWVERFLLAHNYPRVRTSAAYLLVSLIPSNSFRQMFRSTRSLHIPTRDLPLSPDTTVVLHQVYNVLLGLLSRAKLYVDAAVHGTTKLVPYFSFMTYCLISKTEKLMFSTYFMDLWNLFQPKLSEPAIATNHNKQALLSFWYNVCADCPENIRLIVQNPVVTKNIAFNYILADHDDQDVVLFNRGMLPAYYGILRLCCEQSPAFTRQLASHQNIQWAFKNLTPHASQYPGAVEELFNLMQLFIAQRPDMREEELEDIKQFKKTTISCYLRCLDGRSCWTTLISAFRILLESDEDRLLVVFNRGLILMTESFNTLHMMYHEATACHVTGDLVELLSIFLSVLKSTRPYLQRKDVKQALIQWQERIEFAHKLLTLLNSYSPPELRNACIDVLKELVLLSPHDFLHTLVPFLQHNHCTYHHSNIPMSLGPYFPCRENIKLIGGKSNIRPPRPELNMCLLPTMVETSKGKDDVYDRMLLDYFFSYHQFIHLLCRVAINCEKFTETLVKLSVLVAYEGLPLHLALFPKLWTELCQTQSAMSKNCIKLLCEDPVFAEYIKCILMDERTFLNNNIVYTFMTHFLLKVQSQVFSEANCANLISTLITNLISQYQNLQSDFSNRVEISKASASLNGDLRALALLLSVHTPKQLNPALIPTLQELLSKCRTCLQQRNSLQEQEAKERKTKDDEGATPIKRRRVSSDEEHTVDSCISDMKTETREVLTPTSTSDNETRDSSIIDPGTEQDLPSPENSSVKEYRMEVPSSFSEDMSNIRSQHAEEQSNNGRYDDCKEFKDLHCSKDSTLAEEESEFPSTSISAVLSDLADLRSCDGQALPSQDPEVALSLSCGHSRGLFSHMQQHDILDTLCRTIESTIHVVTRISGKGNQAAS
Outline: (§1)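 Triplicate samples of HEK293T lysate, 495 µg each, received fragment at 200 µM or vehicle for 3 h, followed by Biotin-Ahx-Ub-VS (0.5 µM final) for 1 h. After NeutrAvidin enrichment of labelled DUBs and LysC/trypsin digestion, peptides were run by diaPASEF LC-MS/MS. The values are average log2 fragment/vehicle ratios from global-median-normalised Spectronaut label-free quantities, tested by unpaired t-test on proteins having ≥2 unique peptides.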

USP36 = target: T1, USP36 (UniProt Q9P275)
T1 sequence (whole entry): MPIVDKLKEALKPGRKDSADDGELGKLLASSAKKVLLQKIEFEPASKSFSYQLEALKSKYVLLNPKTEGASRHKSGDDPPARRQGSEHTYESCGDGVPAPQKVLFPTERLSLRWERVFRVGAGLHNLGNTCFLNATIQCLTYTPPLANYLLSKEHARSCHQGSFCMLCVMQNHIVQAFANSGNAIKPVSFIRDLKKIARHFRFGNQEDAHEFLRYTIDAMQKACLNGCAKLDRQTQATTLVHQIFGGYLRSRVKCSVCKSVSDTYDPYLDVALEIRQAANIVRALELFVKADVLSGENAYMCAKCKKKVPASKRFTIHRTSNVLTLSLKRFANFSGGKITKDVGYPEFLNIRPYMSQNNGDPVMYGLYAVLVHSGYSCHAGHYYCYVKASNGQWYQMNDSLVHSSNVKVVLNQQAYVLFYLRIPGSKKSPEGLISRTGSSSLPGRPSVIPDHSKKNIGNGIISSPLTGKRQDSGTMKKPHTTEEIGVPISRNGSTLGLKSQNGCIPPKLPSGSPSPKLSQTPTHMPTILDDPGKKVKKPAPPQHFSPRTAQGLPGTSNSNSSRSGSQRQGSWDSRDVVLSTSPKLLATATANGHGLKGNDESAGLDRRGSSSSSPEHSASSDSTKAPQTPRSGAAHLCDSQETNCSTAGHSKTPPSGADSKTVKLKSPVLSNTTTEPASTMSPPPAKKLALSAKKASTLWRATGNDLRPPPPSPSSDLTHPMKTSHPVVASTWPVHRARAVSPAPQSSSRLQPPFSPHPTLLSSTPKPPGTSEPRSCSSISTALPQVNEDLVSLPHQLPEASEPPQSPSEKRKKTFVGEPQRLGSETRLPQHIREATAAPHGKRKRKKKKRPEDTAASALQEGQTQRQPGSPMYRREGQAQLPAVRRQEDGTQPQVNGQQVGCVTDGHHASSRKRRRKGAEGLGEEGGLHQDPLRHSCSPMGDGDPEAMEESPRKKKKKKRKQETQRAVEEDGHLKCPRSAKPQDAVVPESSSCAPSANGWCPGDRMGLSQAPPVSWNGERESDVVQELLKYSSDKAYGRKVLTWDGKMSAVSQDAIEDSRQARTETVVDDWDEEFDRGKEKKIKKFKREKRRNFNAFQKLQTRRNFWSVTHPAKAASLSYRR
Outline: as §1

USP38 = target: T2, USP38 (UniProt Q8NB14)
T2 sequence (whole entry): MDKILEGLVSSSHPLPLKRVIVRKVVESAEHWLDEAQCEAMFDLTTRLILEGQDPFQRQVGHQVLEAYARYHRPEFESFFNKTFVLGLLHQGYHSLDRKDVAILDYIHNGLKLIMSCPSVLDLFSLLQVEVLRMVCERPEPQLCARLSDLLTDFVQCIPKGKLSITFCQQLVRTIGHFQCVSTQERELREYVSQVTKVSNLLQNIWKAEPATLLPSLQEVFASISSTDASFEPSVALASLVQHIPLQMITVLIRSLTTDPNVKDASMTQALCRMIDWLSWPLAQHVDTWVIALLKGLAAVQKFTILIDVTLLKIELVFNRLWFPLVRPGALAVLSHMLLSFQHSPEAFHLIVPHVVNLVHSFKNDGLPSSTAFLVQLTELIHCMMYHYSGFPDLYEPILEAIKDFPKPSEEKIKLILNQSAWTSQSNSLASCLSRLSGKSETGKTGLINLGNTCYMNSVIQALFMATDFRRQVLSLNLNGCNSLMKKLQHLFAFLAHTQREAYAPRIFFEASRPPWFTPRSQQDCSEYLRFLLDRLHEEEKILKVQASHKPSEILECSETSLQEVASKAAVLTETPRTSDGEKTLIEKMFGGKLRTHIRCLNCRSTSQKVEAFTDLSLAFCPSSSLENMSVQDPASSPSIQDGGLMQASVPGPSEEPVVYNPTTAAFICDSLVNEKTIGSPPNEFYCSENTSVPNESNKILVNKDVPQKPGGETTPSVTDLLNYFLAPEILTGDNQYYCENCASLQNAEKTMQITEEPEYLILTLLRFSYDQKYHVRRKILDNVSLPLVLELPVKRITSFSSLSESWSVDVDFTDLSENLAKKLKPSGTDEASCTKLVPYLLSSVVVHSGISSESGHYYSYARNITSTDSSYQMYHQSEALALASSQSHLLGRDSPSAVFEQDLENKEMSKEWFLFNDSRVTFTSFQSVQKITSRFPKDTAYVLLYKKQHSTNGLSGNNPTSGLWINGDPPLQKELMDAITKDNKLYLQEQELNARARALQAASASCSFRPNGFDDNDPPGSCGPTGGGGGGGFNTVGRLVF
Outline: as §1

USP39 = target: T3, USP39 (UniProt Q53GS9)
T3 sequence (whole entry): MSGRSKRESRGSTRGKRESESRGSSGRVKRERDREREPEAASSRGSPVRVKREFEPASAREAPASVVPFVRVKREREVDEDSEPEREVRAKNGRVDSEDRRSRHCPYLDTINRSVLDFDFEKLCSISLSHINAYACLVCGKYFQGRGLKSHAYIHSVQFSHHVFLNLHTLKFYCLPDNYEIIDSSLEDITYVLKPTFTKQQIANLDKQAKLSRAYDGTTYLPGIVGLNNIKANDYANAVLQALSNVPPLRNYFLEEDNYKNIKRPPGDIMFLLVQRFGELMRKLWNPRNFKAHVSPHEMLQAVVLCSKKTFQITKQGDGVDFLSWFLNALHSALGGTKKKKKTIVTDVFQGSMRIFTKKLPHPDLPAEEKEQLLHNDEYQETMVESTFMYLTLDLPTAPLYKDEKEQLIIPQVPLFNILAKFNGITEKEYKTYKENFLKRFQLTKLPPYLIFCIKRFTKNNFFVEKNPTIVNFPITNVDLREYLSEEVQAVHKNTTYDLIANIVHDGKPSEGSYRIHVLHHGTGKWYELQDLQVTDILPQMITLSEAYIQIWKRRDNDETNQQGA
Outline: as §1

USP4 = target: T4, USP4 (UniProt Q13107)
T4 sequence (whole entry): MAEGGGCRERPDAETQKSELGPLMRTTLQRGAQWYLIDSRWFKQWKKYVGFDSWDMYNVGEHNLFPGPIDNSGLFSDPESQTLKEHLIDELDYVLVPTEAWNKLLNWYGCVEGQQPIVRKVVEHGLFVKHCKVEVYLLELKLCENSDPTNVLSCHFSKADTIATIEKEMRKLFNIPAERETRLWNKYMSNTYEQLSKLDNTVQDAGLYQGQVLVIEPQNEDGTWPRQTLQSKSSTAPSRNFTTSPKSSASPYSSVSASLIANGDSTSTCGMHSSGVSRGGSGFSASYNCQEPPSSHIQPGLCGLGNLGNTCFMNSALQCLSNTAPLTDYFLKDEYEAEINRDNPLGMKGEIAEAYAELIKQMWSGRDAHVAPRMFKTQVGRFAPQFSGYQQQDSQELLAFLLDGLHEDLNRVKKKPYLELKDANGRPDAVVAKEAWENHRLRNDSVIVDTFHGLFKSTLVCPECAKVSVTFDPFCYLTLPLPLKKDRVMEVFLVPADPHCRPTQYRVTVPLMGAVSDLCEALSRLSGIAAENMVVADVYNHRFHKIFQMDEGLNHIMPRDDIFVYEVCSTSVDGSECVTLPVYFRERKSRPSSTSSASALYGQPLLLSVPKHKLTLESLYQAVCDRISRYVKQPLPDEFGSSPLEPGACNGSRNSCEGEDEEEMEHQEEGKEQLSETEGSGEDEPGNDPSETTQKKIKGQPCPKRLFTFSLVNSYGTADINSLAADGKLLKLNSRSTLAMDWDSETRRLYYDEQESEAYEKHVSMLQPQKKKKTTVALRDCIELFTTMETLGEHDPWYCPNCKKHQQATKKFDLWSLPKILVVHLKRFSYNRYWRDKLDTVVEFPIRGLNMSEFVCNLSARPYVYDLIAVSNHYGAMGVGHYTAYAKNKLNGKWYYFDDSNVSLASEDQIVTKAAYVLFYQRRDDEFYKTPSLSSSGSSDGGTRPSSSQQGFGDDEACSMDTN
Outline: as §1

Measured: log2 ratio of Biotin-Ahx-Ub-VS probe labelling

Cc1nnc(C(NC(=O)CCl)c2ccccc2)n1C (stereo not given)
inactive: USP34 0.334 | USP36 0.114 | USP38 0.538 | USP39 0.132 | USP4 0.55
